PubChem BioAssay AID720519 (National Center for Advancing Translational Sciences (NCATS), 2013)
Inconclusive results are not listed. Calls of active or inactive are those of the source. Calls come from the whole dose curve; as a rule, active = well fitted activation curve with a large enough effect; inconclusive = small, poorly fitted or top-dose-only effect; inactive = flat fitted curve, though single readings scatter.

Assay: qHTS for Inhibitors of Cell Surface uPA Generation: Confirmatory Assay for Cherry-picked Compounds
Conditions: cell surface uPA activity generation, qHTS confirmation; series mostly up to 115 µM
Method in brief: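 RAW 264.7 cells at 4000/well, incubated overnight, then treated with compounds. After 24 h at 37 C, viability was read by ATPlite luminescence. An increase in signal indicates blocked uPA-dependent LF entry.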

Potency, inactive:
CC(=O)c1ccc(OCCCCOc2ccc(C(C)=O)cc2)cc1
CCOC(=O)Cc1csc(NC(=O)Nc2cccc(OC)c2)n1
CC(C)c1ccc(NC(=O)COc2ccc(S(=O)(=O)N3CCOCC3)cc2)cc1
CCCCn1c(N)c(N(CCC(C)C)C(=O)c2sc3nc4n(c(=O)c3c2C)CCC4)c(=O)[nH]c1=O
COc1ccc(-c2cc(-c3ccccc3)nc3ncnn23)cc1
CCN1CCCCC(=N/O)/C(=N/O)CCCC1
Nc1cc(=O)[nH]c(SCC(=O)Nc2cccc([N+](=O)[O-])c2)n1
Cc1ccc(C(=O)NNC(=O)CNc2cccc(Cl)c2)cc1
CC(O)[C@H]1CNC(=O)C(=O)N1CCc1cccc(F)c1 (stereo partly drawn)
COc1cccc(NC(=S)NCc2ccc3c(c2)cc(C)n3C)c1
Cc1cc(=O)[nH]c(=S)[nH]1
COc1ccc(C2=C/C(=C\c3ccccc3OC(C)=O)C(=O)O2)cc1
COc1ccc([C@H]2[C@H](C(=O)OC(C)(C)C)N3N=Cc4ccccc4C3C23C(=O)c2ccccc2C3=O)cc1OC (stereo partly drawn)
COc1cc(CNCCc2ccccc2)cc(Br)c1OCC(=O)Nc1ccccc1C
COc1ccc(C2=Nc3ccccc3C2(O)CCN2C(=O)c3ccccc3C2=O)cc1 (stereo not drawn)
CN(C)CCNC(=O)Nc1ccc([N+](=O)[O-])cc1
CC(C)OC(=O)Nc1ccc(-c2ccc(NC(=O)OC(C)C)cc2Cl)c(Cl)c1
COc1ccc(Cl)cc1NC(=O)CSc1nc(=O)n(CCN(C)C)c2c1CCCC2
